Several values for one entry are separate records, joined by “and”; a condition that tells them apart may be missing. Equal values may be shown once. Results filed as inconclusive are left out. Where a call stands in place of a potency, no number is given. Activity calls are given as the source filed them. Calls come from the whole dose curve; as a rule, active = well fitted inhibition curve with a large enough effect; inconclusive = small, poorly fitted or top-dose-only effect; inactive = flat fitted curve, though single readings scatter. Where a SMILES comes first, the peptide text is derived from it. [ ]: non-standard residue; d: D form. pGlu = O=C1CC[C@@H](C(=O)O)N1; Thz = O=C(O)[C@@H]1CSCN1
Tests used:
Experiment in all cases: qHTS profiling for inhibitors of Plasmodium falciparum proliferation (AID 504749); note: nearly all actives have a fitted effect of over 60% in size
Settings in all cases: P. falciparum in erythrocytes, SYBR Green DNA, 72 h; series mostly up to 28.7 µM
P94_40 = system: P94_40
How it was run: (§1)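 Readout was DNA-dye fluorescence from lysed cultures, ex 485/em 535 nm. Parasitized red cells had grown 72 h with compound; data scaled between 0.29 uM artemisinin and DMSO wells and corrected using vehicle-only plates.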

PAD = system: PAD
How it was run: as §1

PC15 = system: PC15
How it was run: as §1

PC26 = system: PC26
How it was run: as §1

PC49 = system: PC49
How it was run: as §1

SC27B = system: SC27B
How it was run: as §1

TAB109 = system: TAB109
How it was run: as §1

TAB113 = system: TAB113
How it was run: as §1

TAB165 = system: TAB165
How it was run: as §1

W2 = system: W2
How it was run: as §1
Potency is the fitted concentration of half-maximal effect.

Compound	Potency (P94_40)	Potency (PAD)	Potency (PC15)	Potency (PC26)	Potency (PC49)	Potency (SC27B)	Potency (TAB109)	Potency (TAB113)	Potency (TAB165)	Potency (W2)
Cc1ccc(O)c(-n2nc3ccccc3n2)c1	inactive	inactive	inactive	inactive	inactive	inactive	inactive	inactive	inactive	inactive
[O-][n+]1ccccc1SSc1cccc[n+]1[O-]	0.794 µM (active)	0.891 µM (active)	2.24 µM (active)	1.51 µM (active)	1.41 µM (active)	0.891 µM (active)	0.891 µM (active)	0.891 µM (active)	0.891 µM (active)	0.757 µM (active)
CCCCCCOc1ccccc1C(N)=O	inactive	inactive	inactive	inactive	inactive	inactive	inactive	inactive	inactive	inactive
O=C(O)[C@H](O)[C@@H](O)[C@H](O)[C@H](O)CO	inactive	inactive	inactive	inactive	inactive	inactive	inactive	inactive	inactive	inactive
CC1(C)[C@@H](O)CC[C@]2(C)[C@H]3C(=O)C=C4[C@@H]5C[C@@](C)(C(=O)O)CC[C@]5(C)CC[C@@]4(C)[C@]3(C)CC[C@@H]12	inactive	inactive	inactive	inactive	inactive	inactive	inactive	inactive	inactive	inactive
CCCCCCCCCCCCCCCC(=O)OC(C)C	inactive	inactive	inactive	inactive	inactive	inactive	inactive	inactive	inactive	inactive
O=C(O)/C=C/C(O)c1ccc(Cl)cc1 (stereo unspecified)	inactive	inactive	inactive	inactive	inactive	inactive	inactive	inactive	inactive	inactive
Nc1c(CC(=O)O)cccc1C(=O)c1ccc(Br)cc1	inactive	inactive	inactive	inactive	inactive	inactive	inactive	inactive	inactive	inactive
c1ccc2sc(SSc3nc4ccccc4s3)nc2c1	inactive	inactive	inactive	inactive	inactive	inactive	inactive	inactive	inactive	inactive
CN1[C@@H]2CC[C@H]1CC(OC(=O)C(CO)c1ccccc1)C2 (stereo partly specified)	inactive	inactive	inactive	inactive	inactive	inactive	inactive	inactive	inactive	inactive
O=C(OCc1ccccc1)c1ccccc1	inactive	inactive	inactive	inactive	inactive	inactive	inactive	inactive	inactive	inactive
Cc1nc2ccccc2n1Cc1ccc(Cl)cc1	inactive	inactive	inactive	inactive	inactive	inactive	inactive	inactive	inactive	–
O=C(O)Cc1ccc(-c2ccccc2)cc1	inactive	inactive	inactive	inactive	inactive	inactive	inactive	inactive	inactive	inactive
O=C(/C=C/c1ccccc1)NCCO	inactive	inactive	inactive	inactive	inactive	inactive	inactive	inactive	inactive	inactive
COc1cc2c3cc1Oc1cc(ccc1O)C[C@@H]1c4c(cc(OC)c(O)c4Oc4ccc(cc4)C[C@@H]3N(C)CC2)CC[N+]1(C)C	inactive	inactive	inactive	inactive	inactive	inactive	inactive	inactive	inactive	inactive
Nc1ccc(O)c(C(=O)O)c1	inactive	inactive	inactive	inactive	inactive	inactive	inactive	inactive	inactive	inactive
Cc1ccccc1CNc1ncnc2c1ncn2C1OC(CO)C(O)C1O (stereo unspecified)	inactive	inactive	inactive	inactive	inactive	inactive	inactive	inactive	inactive	inactive
C=CCCCCCCCCC(=O)O	inactive	inactive	inactive	inactive	inactive	inactive	inactive	inactive	inactive	inactive
Cc1[nH]cnc1CN1CCc2c(c3ccccc3n2C)C1=O	inactive	inactive	inactive	inactive	inactive	inactive	inactive	inactive	inactive	inactive
CC1(C)S[C@@H]2[C@H](NC(=O)[C@H](NC(=O)N3CCN(S(C)(=O)=O)C3=O)c3ccccc3)C(=O)N2[C@H]1C(=O)O	inactive	inactive	inactive	inactive	inactive	inactive	inactive	inactive	inactive	inactive
O=C(O)COc1ccc(C(=O)c2cccs2)c(Cl)c1Cl	inactive	inactive	inactive	inactive	inactive	inactive	inactive	inactive	inactive	inactive
O=C1CC[C@@H](C(=O)N2CSC[C@H]2C(=O)O)N1 ([pGlu]-[Thz]-OH)	inactive	inactive	inactive	inactive	inactive	inactive	inactive	inactive	inactive	inactive
C=C(Nc1ccc(OCC)cc1)Nc1ccc(OCC)cc1	inactive	inactive	inactive	inactive	inactive	inactive	inactive	inactive	inactive	–

Compound	Potency (P94_40)	Potency (PAD)	Potency (PC15)	Potency (PC26)	Potency (PC49)	Potency (SC27B)	Potency (TAB109)	Potency (TAB113)	Potency (TAB165)	Potency (W2)
CCC1C(=O)OCC1Cc1cncn1C (stereo unspecified)	inactive	inactive	inactive	inactive	inactive	inactive	inactive	inactive	inactive	inactive
CCOC(=O)c1ccccc1O	inactive	inactive	inactive	inactive	inactive	inactive	inactive	inactive	inactive	inactive
CC1(C)C[C@@H]1C(=O)N/C(=C\CCCCSC[C@H](N)C(=O)O)C(=O)O	inactive	inactive	inactive	inactive	inactive	inactive	inactive	inactive	inactive	inactive
O=C(O)[C@H](CC(=O)N1C[C@H]2CCCC[C@H]2C1)Cc1ccccc1	inactive	inactive	inactive	inactive	inactive	inactive	inactive	inactive	inactive	inactive
CCCCCC[C@@H](O)C/C=C\CCCCCCCC(=O)O	inactive	inactive	inactive	inactive	inactive	inactive	inactive	inactive	inactive	inactive
Cc1ccc(C(=O)c2ccc(CC(=O)O)n2C)cc1	inactive	inactive	inactive	inactive	inactive	inactive	inactive	inactive	inactive	inactive
CN1CCN(c2cc3c(nn2)Oc2ccccc2N3C)CC1	inactive	inactive	inactive	inactive	inactive	inactive	inactive	inactive	inactive	inactive
CCCOC(=O)c1ccc(O)cc1	inactive	inactive	inactive	inactive	inactive	inactive	inactive	inactive	inactive	inactive
C=CCN1C(=O)C(CC(C)C)NC1=S (stereo unspecified)	inactive	inactive	inactive	inactive	inactive	inactive	inactive	inactive	inactive	inactive
C=CC(N)CCC(=O)O (stereo unspecified)	inactive	inactive	inactive	inactive	inactive	inactive	inactive	inactive	inactive	inactive
C#C[C@]1(O)CC[C@H]2[C@@H]3CCc4cc(O)ccc4[C@H]3CC[C@@]21C	inactive	inactive	inactive	inactive	inactive	inactive	inactive	inactive	inactive	inactive
NC(=O)C(c1ccccc1)(c1ccccc1)[C@@H]1CCN(CCc2ccc3c(c2)CCO3)C1	–	inactive	–	–	–	–	–	–	–	1.69 µM (active)
Cc1c(Nc2ncccc2C(=O)O)cccc1C(F)(F)F	inactive	inactive	inactive	inactive	inactive	inactive	inactive	inactive	inactive	inactive
CCCSc1ccc2nc(NC(=O)OC)[nH]c2c1	–	inactive	inactive	inactive	inactive	inactive	inactive	inactive	inactive	–
CCCCC[C@H](O)/C=C/[C@@H]1[C@@H](C/C=C\CCCC(=O)O)[C@@H](O)C[C@H]1O	inactive	inactive	inactive	–	inactive	inactive	inactive	inactive	inactive	inactive
CC(=O)[C@]1(O)Cc2c(O)c3c(c(O)c2[C@@H](O[C@H]2C[C@H](N)[C@H](O)[C@H](C)O2)C1)C(=O)c1c(O)cccc1C3=O	10 µM (active)	12.6 µM (active)	7.94 µM (active)	–	8.91 µM (active)	12.6 µM (active)	7.08 µM (active)	7.08 µM (active)	5.01 µM (active)	4.26 µM (active)
COc1ccc(-c2cc(=S)ss2)cc1	–	–	inactive	inactive	inactive	–	inactive	–	–	inactive
CC(C(=O)O)c1ccc2c(c1)[nH]c1ccc(Cl)cc12 (stereo unspecified)	inactive	inactive	inactive	inactive	inactive	inactive	inactive	inactive	inactive	inactive
c1ccc2sc(SN3CCOCC3)nc2c1	inactive	–	inactive	inactive	inactive	inactive	–	inactive	–	–
O=C(Nc1ccc(C(=O)O)c(O)c1)c1ccccc1	inactive	inactive	inactive	inactive	inactive	inactive	inactive	inactive	inactive	inactive
O=C1CN(/N=C/c2ccc(-c3ccc([N+](=O)[O-])cc3)o2)C(=O)N1	inactive	inactive	inactive	–	–	inactive	inactive	inactive	inactive	inactive
Oc1c(Br)cc(Br)c2cccnc12	inactive	inactive	inactive	inactive	inactive	inactive	inactive	–	–	inactive
CCOc1ccc2nc(S(N)(=O)=O)sc2c1	–	inactive	–	inactive	inactive	inactive	inactive	inactive	inactive	inactive

Compound	Potency (P94_40)	Potency (PAD)	Potency (PC15)	Potency (PC26)	Potency (PC49)	Potency (SC27B)	Potency (TAB109)	Potency (TAB113)	Potency (TAB165)	Potency (W2)
CN1[C@@H](CC(=O)c2ccccc2)CCC[C@H]1C[C@H](O)c1ccccc1	11.2 µM (active)	–	–	–	7.08 µM (active)	–	–	–	14.1 µM (active)	5.36 µM (active)
O=c1[nH]c2ccccc2n1CCCN1CCN(C(c2ccccc2)c2ccccc2)CC1	–	–	–	–	–	–	–	–	–	6.75 µM (active)
CCCCCCCCCCCCCCCCCC(=O)O	inactive	inactive	inactive	inactive	inactive	inactive	–	inactive	inactive	inactive
COc1cc(CNC(=O)CCCC/C=C/C(C)C)ccc1O	inactive	inactive	inactive	inactive	inactive	inactive	inactive	inactive	inactive	inactive
CN1[C@@H]2CC[C@H]1CC(OC(c1ccccc1)c1ccccc1)C2 (stereo partly specified)	10 µM (active)	11.2 µM (active)	10 µM (active)	–	3.55 µM (active) and 1.41 µM (active)	inactive	–	–	11.2 µM (active)	1.9 µM (active)
CCCC(=O)OC[C@@H](OC(=O)CCC)[C@@H](OC(=O)CCC)[C@H](Cn1c2nc(=O)[nH]c(=O)c-2nc2cc(C)c(C)cc21)OC(=O)CCC	–	–	inactive	inactive	inactive	–	–	–	–	–
Clc1ccccc1-c1nc(-c2ccncc2)no1	inactive	–	–	inactive	inactive	inactive	–	inactive	–	–
Cc1cc(O)c2ccccc2c1O	inactive	inactive	inactive	–	inactive	inactive	inactive	inactive	inactive	9.53 µM (active)
O=C(O)c1cc(O)c(O)c(O)c1	inactive	inactive	inactive	inactive	inactive	inactive	inactive	–	–	5.36 µM (active)
COc1ccc(/C=C/C(=O)Nc2ccccc2C(=O)O)cc1OC	inactive	inactive	–	inactive	inactive	inactive	inactive	inactive	inactive	–
Nc1cc(-c2ccncc2)c[nH]c1=O	inactive	inactive	inactive	–	inactive	inactive	inactive	inactive	inactive	inactive
CN(C)c1ccc(C(=C2C=CC(=[N+](C)C)C=C2)c2ccccc2)cc1	–	–	–	–	inactive	inactive	12.6 µM (active)	–	5.01 µM (active)	1.35 µM (active)
Nc1ccc(C(=O)O)c(O)c1	inactive	inactive	inactive	inactive	inactive	inactive	inactive	inactive	inactive	inactive
C[S+](CC[C@H](N)C(=O)O)C[C@H]1O[C@@H](n2cnc3c(N)ncnc32)[C@H](O)[C@@H]1O (stereo partly specified)	–	–	inactive	inactive	inactive	inactive	–	–	–	inactive
O=C(CCN1CCN(CCO)CC1)N1c2ccccc2Sc2ccc(C(F)(F)F)cc21	–	inactive	–	–	–	inactive	–	inactive	–	7.57 µM (active)
COC(=O)C1=C(C)NC(C)=C(C(=O)OCC(C)C)C1c1ccccc1[N+](=O)[O-] (stereo unspecified)	–	–	–	–	–	–	8.91 µM (active)	–	10 µM (active)	6.01 µM (active)
COc1cc(/C=C/C(=O)CC(=O)/C=C/c2ccc(O)c(OC)c2)ccc1O	–	–	–	9.53 µM (active)	inactive	–	–	–	–	6.75 µM (active)
CC(N)C(=O)OC(C)(C)Cc1ccc(Cl)cc1 (stereo unspecified)	–	inactive	–	–	–	–	–	–	–	4.26 µM (active)
O=C(O)c1ccccc1Nc1cccc(C(F)(F)F)c1	inactive	inactive	inactive	inactive	inactive	inactive	inactive	inactive	inactive	inactive
CC1OC1P(=O)(O)O (stereo unspecified)	inactive	inactive	inactive	inactive	inactive	inactive	–	inactive	inactive	inactive
N=c1ccn2c(n1)O[C@H]1[C@H](O)[C@@H](CO)O[C@H]12	–	inactive	inactive	inactive	inactive	inactive	inactive	inactive	inactive	inactive
CCCCCCCCCCCC(=O)[O][Sn]([CH2]CCC)([CH2]CCC)[O]C(=O)CCCCCCCCCCC	inactive	inactive	inactive	–	inactive	inactive	inactive	inactive	inactive	inactive
COc1cc(/C=C/C(=O)N2CCN(CC(=O)N3CCCC3)CC2)cc(OC)c1OC	inactive	–	inactive	–	inactive	inactive	inactive	inactive	inactive	inactive

Source: PubChem BioAssay (NCATS)
